Measurements: PubChem BioAssay (NCATS)
Records with an inconclusive call do not appear. Activity calls are given as the source filed them. The call rests on the fitted dose curve; in most records, active means well fitted curve in the direction sought with a large enough effect; inconclusive means small, poorly fitted or top-dose-only effect, or another doubt; inactive means no such curve, though single readings can be large; an effect the other way counts as inactive or inconclusive.

Key:
MCC-26 = assay: qHTS assay to identify novel small-molecules to repurpose for Merkel cell carcinoma treatment (AID 1296009); conditions: MCC and control cell lines, CellTiter-Glo viability, 72 h; series mostly up to 46 µM; further: nearly all actives have a fitted effect of over 60% in size; further: potency means the concentration at half of the fitted maximal effect
Procedure, shortened: (§1)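 Luminescence from CellTiter-Glo, read 10 min after addition at room temperature, reported viability following a 72 hr, 37 degree celsius treatment with NPC or MIPE compounds in titration; values normalized to plate controls.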

MKL-1 = assay: as above; conditions: MCC and control cell lines, CellTiter-Glo viability, 72 h; series mostly up to 46 µM
Procedure, shortened: as §1

MKL-2 = assay: as above; conditions: MCC and control cell lines, CellTiter-Glo viability, 72 h; series mostly up to 46 µM
Procedure, shortened: as §1

NIH3T3 = assay: as above; conditions: MCC and control cell lines, CellTiter-Glo viability, 72 h; series mostly up to 44.8 µM
Procedure, shortened: as §1

UISO = assay: as above; conditions: MCC and control cell lines, CellTiter-Glo viability, 72 h; series mostly up to 46 µM
Procedure, shortened: as §1

WaGa = assay: as above; conditions: MCC and control cell lines, CellTiter-Glo viability, 72 h; series mostly up to 46 µM
Procedure, shortened: as §1

C33A = assay: Primary qHTS to identify gynecologic anti-cancer compounds using libraries of approved drugs and bioactive compounds (AID 1345084); conditions: Gynecologic cancer cell panel viability, ATPlite luminescence, 48 h; series mostly up to 57.5 µM; further: nearly all actives have a fitted effect of over 55% in size
Procedure, shortened: (§2)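 Five-concentration response, 48 h; readout is ATP-driven luciferase luminescence.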

CAOV3 = assay: as above; conditions: Gynecologic cancer cell panel viability, ATPlite luminescence, 48 h; series mostly up to 57.5 µM
Procedure, shortened: as §2

CASKI = assay: as above; conditions: Gynecologic cancer cell panel viability, ATPlite luminescence, 48 h; series mostly up to 57.5 µM
Procedure, shortened: as §2

Es-2 = assay: as above; conditions: Gynecologic cancer cell panel viability, ATPlite luminescence, 48 h; series mostly up to 57.5 µM
Procedure, shortened: as §2
On the % scale 0 is the no-effect control and ±100 the full control effect.

CCCCC[C@H](O)C=C[C@H]1[C@H](O)CC(=O)[C@H]1CCCCCCC(=O)O
inactive: Potency (MCC-26) | Potency (MKL-1)

Cc1ccc2c(=O)c3cccc(CC(=O)O)c3oc2c1C
inactive: Potency (MCC-26) | Potency (MKL-1) | Potency (MKL-2) | Potency (NIH3T3) | Potency (UISO) | Potency (WaGa)

OC1CCC(Nc2ncc3nc(Nc4c(F)cc(F)cc4F)n([C@@H]4CCOC4)c3n2)CC1 (stereo partly specified)
inactive: Potency (MCC-26) | Potency (MKL-1) | Potency (MKL-2) | Potency (NIH3T3) | Potency (UISO) | Potency (WaGa)

CC(C)Oc1cc(Nc2nc(N[C@@H](C)c3ccc(F)cn3)ncc2Cl)[nH]n1
inactive: Potency (MKL-1) | Potency (MKL-2)
active: Potency (MCC-26) 14.8 µM

CCN(CC)CCCCNc1nc2cc(Cl)c(Cl)cc2nc1-c1ccc(-c2cccs2)s1
active: Potency (MKL-1) 23.5 µM | Potency (MKL-2) 14.8 µM
inactive: Potency (MCC-26)

COc1ccc(CCC(=O)Nc2nc3ccc(Cl)cc3s2)cc1OC
inactive: Potency (MCC-26) | Potency (MKL-1) | Potency (MKL-2) | Potency (NIH3T3) | Potency (UISO) | Potency (WaGa) | Potency (C33A) | Potency (CAOV3) | Potency (CASKI) | Potency (Es-2)

CN[C@@H](C)[C@H]1[C@H](O)C[C@@]2(C)[C@@H]3CC[C@H]4C(C)(C)[C@@H](NC)CC[C@@]45C[C@@]35CC[C@]12C
inactive: Potency (MCC-26) | Potency (MKL-1) | Potency (MKL-2) | Potency (NIH3T3) | Potency (UISO) | Potency (WaGa) | activity change, negative = cytotoxicity (C33A) 14.9% [at 11.6 µM] | activity change, negative = cytotoxicity (CAOV3) 7.65% [at 11.6 µM] | activity change, negative = cytotoxicity (CASKI) 1.7% [at 11.6 µM] | activity change, negative = cytotoxicity (Es-2) -1.65% [at 11.6 µM]

CC(O)=C(C#N)C(=O)Nc1ccc(C(F)(F)F)cc1
inactive: Potency (MCC-26)

C[C@@]1(c2cc(-c3cncnc3)c(F)cc2F)CCSC(N)=N1
inactive: Potency (MCC-26) | Potency (MKL-1) | Potency (MKL-2) | Potency (NIH3T3) | Potency (UISO) | Potency (WaGa) | Potency (C33A) | Potency (CAOV3) | Potency (CASKI) | Potency (Es-2)

Cc1cc(OCCCS(C)(=O)=O)cc(C)c1-c1cccc(COc2ccc3c(c2)OC[C@H]3CC(=O)O)c1
inactive: Potency (MCC-26) | Potency (MKL-1)

Oc1ccc(C=Cc2cc(O)cc(O)c2)cc1
inactive: Potency (MCC-26) | Potency (MKL-1)

Cc1ccc(NC(=O)c2ccc(CN3CCN(C)CC3)cc2)cc1Nc1nc(-c2cccnc2)cs1
inactive: Potency (MCC-26) | Potency (MKL-1)

C[C@H]1COC2=C1C(=O)C(=O)c1c2ccc2c1CCCC2(C)C
inactive: Potency (MCC-26) | Potency (MKL-1) | Potency (MKL-2) | Potency (NIH3T3) | Potency (UISO) | Potency (WaGa)

Cc1cc2nc3c(=O)[nH]c(=O)nc-3n(CC(O)C(O)C(O)CO)c2cc1C (stereo unspecified)
inactive: Potency (MCC-26) | Potency (MKL-1) | Potency (MKL-2) | Potency (NIH3T3) | Potency (UISO) | Potency (WaGa)

CC[C@H](C)n1cc(C)c2c(C(=O)NCc3c(C)cc(C)[nH]c3=O)cc(-c3ccc(N4CCNCC4)nc3)cc21
inactive: Potency (MCC-26) | Potency (MKL-1) | Potency (MKL-2) | Potency (NIH3T3) | Potency (UISO) | Potency (WaGa)

COc1cc(C=CC(=O)O)ccc1O
inactive: Potency (MCC-26) | Potency (MKL-1) | Potency (MKL-2) | Potency (NIH3T3) | Potency (UISO) | Potency (WaGa)

OC[C@H]1O[C@@H](Oc2ccc(O)cc2)[C@H](O)[C@@H](O)[C@H]1O
inactive: Potency (MCC-26) | Potency (MKL-1) | Potency (MKL-2) | Potency (NIH3T3) | Potency (UISO) | Potency (WaGa)

CN1CCN2c3ncccc3Cc3ccccc3C2C1 (stereo unspecified)
inactive: Potency (MCC-26) | Potency (MKL-1) | Potency (MKL-2) | Potency (NIH3T3) | Potency (UISO) | Potency (WaGa)

COc1ccc(-c2oc3c(CC=C(C)C)c(O)cc(O)c3c(=O)c2O)cc1
inactive: Potency (MCC-26) | Potency (MKL-1) | Potency (MKL-2) | Potency (NIH3T3) | Potency (UISO) | Potency (WaGa)

CCNC(=O)[C@H]1O[C@@H](n2cnc3c(N)nc(NCCc4ccc(CCC(=O)O)cc4)nc32)[C@H](O)[C@H]1O
inactive: Potency (MCC-26) | Potency (MKL-1) | Potency (MKL-2) | Potency (NIH3T3) | Potency (UISO) | Potency (WaGa)

CCOC(=O)N1c2ccc(C(F)(F)F)cc2[C@@H](N(Cc2cc(C(F)(F)F)cc(C(F)(F)F)c2)C(=O)OC)C[C@H]1CC
inactive: Potency (MCC-26) | Potency (MKL-1) | Potency (MKL-2) | Potency (NIH3T3) | Potency (UISO) | Potency (WaGa)

CC(NCCc1ccc(O)cc1)C(O)c1ccc(O)cc1 (stereo unspecified)
inactive: Potency (MCC-26) | Potency (MKL-1) | Potency (MKL-2) | Potency (NIH3T3) | Potency (UISO) | Potency (WaGa)

CN1[C@H]2CC[C@H]1CC(OC(=O)c1c[nH]c3ccccc13)C2 (stereo partly specified)
inactive: Potency (MCC-26) | Potency (MKL-1) | Potency (MKL-2) | Potency (NIH3T3) | Potency (UISO) | Potency (WaGa)

COc1ccc2cc1Oc1ccc(cc1)C[C@H]1c3cc(c(OC)cc3CCN1C)Oc1c(OC)c(OC)cc3c1[C@H](C2)N(C)CC3
inactive: Potency (MCC-26)

O=C(Nc1ncc(SCCN2CCCC2)s1)[C@]1(c2ccc(S(=O)(=O)C3CC3)cc2)C[C@@H]1C1CCCCC1
inactive: Potency (MCC-26)

CC(=O)N1CCN(c2ccc(OCc3nn(C)c(C)c3-c3cccc4c(CCCOc5cc(C)c(Cl)c(C)c5)c(C(=O)O)n(Cc5cccnc5)c34)cc2)CC1
active: Potency (MKL-2) 14.8 µM | Potency (WaGa) 11.8 µM
inactive: Potency (MCC-26) | Potency (MKL-1) | Potency (NIH3T3) | Potency (UISO)

c1ccc(CNc2nc(N3CCOc4ccccc43)nc3c2CCCC3)cc1
inactive: Potency (MCC-26) | Potency (MKL-1) | Potency (MKL-2) | Potency (NIH3T3) | Potency (UISO) | Potency (WaGa) | Potency (C33A) | Potency (CAOV3) | Potency (CASKI) | Potency (Es-2)
